The whole screen tested about 220,000 compounds, of which about 910 (0.41%) were called active. Only a selection was taken, and actives are over-represented in it overall. Results with a measured potency or affinity are listed apart. A number with no mark means an inactive call.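 The calls were made as follows: active = primary inhibition above the hit cutoff, then over 50% inhibition at one or more dose response concentrations (cut at about 23% in these data, passing the limit was not always enough); inconclusive = conflicting primary data, or primary hits not chosen for dose response; inactive = low primary inhibition, or under 50% at every dose.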
What follows are compounds tested against Aminopeptidase N (Plasmodium falciparum (isolate 3D7)) (UniProt O96935) (assay: malaria alanyl aminopeptidase activity blockers – biochemical, fluorogenic H-Leu-NHMec substrate, 1536-well (AID 1445;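 also: plate controls were DMSO full reaction for no effect and no enzyme background for full effect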)). Settings: recombinant M1AAP, H-Leu-NHMec fluorogenic kinetic assay; at 30 µM, hits give high values unless noted.
Aminopeptidase N (Plasmodium falciparum (isolate 3D7)), sequence (O96935 whole entry, looked up): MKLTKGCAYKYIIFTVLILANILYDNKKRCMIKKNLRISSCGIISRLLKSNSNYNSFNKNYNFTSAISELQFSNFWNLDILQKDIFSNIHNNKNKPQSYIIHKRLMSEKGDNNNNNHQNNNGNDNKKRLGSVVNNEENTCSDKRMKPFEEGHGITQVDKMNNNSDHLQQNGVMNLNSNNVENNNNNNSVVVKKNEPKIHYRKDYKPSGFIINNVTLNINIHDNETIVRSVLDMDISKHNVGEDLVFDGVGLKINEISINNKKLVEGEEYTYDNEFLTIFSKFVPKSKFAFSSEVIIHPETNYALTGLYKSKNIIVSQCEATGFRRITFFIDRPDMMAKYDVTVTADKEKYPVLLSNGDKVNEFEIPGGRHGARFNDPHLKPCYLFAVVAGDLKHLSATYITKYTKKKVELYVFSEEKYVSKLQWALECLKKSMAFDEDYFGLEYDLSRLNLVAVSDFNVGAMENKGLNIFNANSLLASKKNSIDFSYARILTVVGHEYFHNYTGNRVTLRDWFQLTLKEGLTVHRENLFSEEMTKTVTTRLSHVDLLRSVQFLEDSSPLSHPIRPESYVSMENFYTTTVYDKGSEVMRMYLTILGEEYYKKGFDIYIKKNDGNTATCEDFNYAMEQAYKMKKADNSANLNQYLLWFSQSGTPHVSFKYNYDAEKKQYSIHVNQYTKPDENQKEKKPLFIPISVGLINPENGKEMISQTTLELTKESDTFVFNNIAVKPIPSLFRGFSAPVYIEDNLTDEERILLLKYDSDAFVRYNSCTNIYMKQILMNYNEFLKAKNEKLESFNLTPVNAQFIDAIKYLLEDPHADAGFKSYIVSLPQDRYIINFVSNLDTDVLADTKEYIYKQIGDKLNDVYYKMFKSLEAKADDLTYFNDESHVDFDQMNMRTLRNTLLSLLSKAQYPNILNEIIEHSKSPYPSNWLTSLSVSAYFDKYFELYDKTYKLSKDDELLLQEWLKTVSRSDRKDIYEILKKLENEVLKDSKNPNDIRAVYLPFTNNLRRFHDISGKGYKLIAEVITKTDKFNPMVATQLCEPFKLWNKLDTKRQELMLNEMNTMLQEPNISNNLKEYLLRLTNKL

| SMILES | inhibition |
| --- | --- |
| CC(=O)Nc1nc(C(=O)O)cs1 | -0.08% |
| CC(C)N(C(=O)CSc1nnc(Cc2ccc3c(c2)OCO3)n1C)C(C)C | -1.85% |
| CN(C)c1ccc(NC(=O)c2sc(SCC(=O)Nc3nccs3)nc2N)cc1 | 25.2% (active) |
| COc1ccc(NC(=O)CN2C(=O)c3ccccc3Sc3ccc(C(=O)N4CCOCC4)cc32)c(OC)c1 | 9.02% |
| Cc1ccc(C(=O)NC(=S)NCC2CCCO2)cc1Br (stereo not drawn) | 3.05% |
| CN1CCN(CC(=O)NC2CCCCC2)CC1 | -3.84% |
| O=C(N/N=C(\CC(=O)c1cccs1)C(F)(F)F)c1cccnc1 | 22.1% |
| Cc1ccc(S(=O)(=O)c2nc(NCCCn3ccnc3)sc2Cl)cc1 | 1.08% |
| CC(C)Cn1c(SCC(=O)N2CCN(C(=O)c3ccco3)CC2)nc2ccccc2c1=O | 7.56% |
| CC(C)(C)NC(=O)CSc1nnc(SCC(=O)NC(C)(C)C)s1 | 1.09% |
| O=C(CSc1nnc(CCc2nc3ccccc3[nH]2)n1-c1ccccc1)NCc1ccccc1 | -1.21% |
| COc1ccc(N2CCN(Cc3nc4ccsc4c(=O)[nH]3)CC2)cc1 | 13.2% |
| COc1ccc(/C=N/NC(=O)C(Cc2c[nH]c3ccccc23)NC(=O)OCC(C)C)cc1[N+](=O)[O-] (stereo not drawn) | 3.34% |
| Nc1nnc(CSc2ccc(Cl)cc2)s1 | -0.69% |
| Cn1nc(C(C)(C)C)cc1NC(=O)Nc1ccc(F)cc1F | 6.33% |
| O=C(N/N=C\c1cccnc1)C1c2ccccc2Oc2ccccc21 | 3.5% |
| Clc1cccc(NC2=NCCC2)c1 | 0.77% |
| COc1ccccc1-n1c(C)cc(/C=C2/C(=N)N3C(=NC2=O)SN=C3S(C)(=O)=O)c1C | 17.9% |
| CC(c1ccccc1)N1C(=O)/C(=C/c2ccncc2)SC1=S (stereo not drawn) | -2.44% |
| O=C(c1cccnc1)N1CCN(c2ccccc2Cl)CC1 | -11.5% |
| CN(C)c1nc(-c2ccc([N+](=O)[O-])cc2)cs1 | 4.18% |
| COc1cccc(C(=O)Nn2c(C)nnc2-n2nc(C)cc2C)c1 | 8.95% |
| Cc1cc(C)c(S(=O)(=O)N2CCN(C)CC2)c(C)c1 | 4.18% |
| CN1CCN(Cc2c(O)ccc3c(-c4ccccc4)cc(=O)oc23)CC1 | 20.2% |

| SMILES | inhibition |
| --- | --- |
| O=C(CSc1ccccc1)Nc1ccc(S(=O)(=O)Nc2ncccn2)cc1 | 3.64% |
| CC(C)CNC(=O)C(=O)NN=C1CCCCCC1 | 2.51% |
| CCCCc1cc(=O)oc2cc(O)ccc12 | 31.7% |
| CCOc1cc(C)c(C(C)C)cc1S(=O)(=O)n1ccc(C)n1 | -2.68% |
| CCN(CC)S(=O)(=O)c1ccc2c(c1)nc(CCC(=O)OCC(=O)Nc1cc(Cl)cc(Cl)c1)n2C | 0.35% |
| Cc1ccc(NC(=S)C2=C(O)c3sccc3N(C)S2(=O)=O)cc1 | 25.2% (active) |
| CC(=O)Nc1c(C(=O)c2ccccc2)oc2ccccc12 | 10.6% |
| COc1cc(/C=C(/C#N)c2nc(-c3cc4ccccc4oc3=O)cs2)cc([N+](=O)[O-])c1O | 11% |
| N#CCCN(CCC#N)C(=O)c1ccc(Cl)cc1 | 0.66% |
| CC(C)COc1ccc(/C=C2/Sc3ccccc3C2=O)cc1 | -0.23% |
| O=C(CCC1CCCC1)N1CCN(C(=O)COc2ccccc2)CC1 | 21.1% |
| C=C(C)COc1ccc2c(C)c(CC(=O)OC)c(=O)oc2c1C | 13.3% |
| C/C(=N\NC(=O)COc1ccc(C(C)(C)C)cc1)c1ccc(OC(F)F)cc1 | 6.66% |
| Cc1nc(CNC(=O)c2cc(COc3ccc(F)cc3Cl)on2)cs1 | 3.28% |
| COCCNC(=O)COc1ncnc2ccc(Br)cc12 | 0.71% |
| O=C(Nc1cccc(S(=O)(=O)N2CCCCC2)c1)c1ccccc1NS(=O)(=O)c1ccc(F)cc1 | 11.5% |
| COc1ccc(N=C2S/C(=C\c3ccc(OC(C)C(=O)O)c(OC)c3)C(=O)N2CCc2c[nH]c3ccccc23)cc1 (stereo not drawn) | 31.6% |
| C=CCNC(=S)N1CCC(C(=O)c2ccc(OC)cc2)CC1 | 8.35% |
| N#Cc1c(NC(=O)C2CCCO2)sc2c1CCCCCC2 (stereo not drawn) | 3.88% |
| O=C(Nc1nnc(SCc2ccccc2)s1)c1cccs1 | -2.48% |
| O=C(NCC(c1cccs1)N1CCOCC1)c1ccc(Cl)s1 (stereo not drawn) | 7.44% |
| O=S(=O)(c1ccc(F)cc1)N1CCN=C1SCc1cccnc1 | 0.03% |
| CC(=O)N(C(C)=O)N1C(=O)/C(=C/c2ccc(Cl)cc2)SC1=S | 29.5% |
| CN(C)Cc1c(O)ccc2c(-c3ccccc3)cc(=O)oc12 | 7.13% |

| SMILES | inhibition |
| --- | --- |
| CCOC(=O)N(CC)OC(=O)Nc1ccc(Cl)cc1 | 2.39% |
| O=S(=O)(Nc1nccs1)c1ccc(Cl)cc1 | -5.71% |
| CCc1cc2c3c(c(=O)oc2cc1O)CCCC3 | 22.5% |
| COc1cc(/C=N/NC(=O)Cc2c[nH]c3ccccc23)cc(OC)c1OC | 8.03% |
| CCOc1cc(/C=C2/NC(=O)N(Cc3ccccc3F)C2=O)ccc1O | 9.55% |
| CN1C(=O)c2ccc(C(=O)NCc3ccccc3)cc2C1=O | 5.4% |
| COc1ccc(-c2[nH]ncc2/C=C(/C#N)C(=O)NC2CCCCC2)cc1 | 7.83% |
| N#C/C(=C/c1ccncc1)c1nc2ccccc2s1 | -2.18% |
| COc1ccccc1N1C(=O)c2ccc(C(=O)Nc3nccs3)cc2C1=O | 7.44% |
| C/C(=N\NC(=S)NC1CCCCC1)c1ccc(O)cc1 | -1.69% |
| CCC(c1nnnn1Cc1ccco1)N(Cc1cc2cc(OC)ccc2[nH]c1=O)C1CCCCC1 (stereo not drawn) | 14.1% |
| Cc1cc2oc(=O)cc(CN3CCOCC3)c2cc1C | 11.2% |
| O=C1NCCCc2nonc21 | 0.35% |
| O=C1CCC(C(=O)OCc2ccccc2)N1 (stereo not drawn) | 2.24% |
| O=C(COc1cccc2cccnc12)Nc1ccccc1 | -0.06% |
| CCc1c(C)c2cc(Cl)c(O)c(CN(C)C)c2oc1=O | -5.92% |
| CCC(=O)NC(=S)Nc1c(C)cc(Br)cc1C | 0.48% |
| CC1=C(C#N)C(=O)NC(=O)/C1=C\c1ccc(-c2cc(C)c(C)cc2[N+](=O)[O-])o1 | 11.9% |
| CC(=O)NS(=O)(=O)c1ccc(N=c2ssc3c2-c2cc(C)c(C)cc2NC3(C)C)cc1 | 13.3% |
| Cc1ccc(C(=O)N2CCN(c3ccc(NC(=O)c4cccnc4)cc3)CC2)cc1 | 25.7% (active) |
| CCOCCCNC(=O)CN(c1cc([N+](=O)[O-])ccc1OC)S(C)(=O)=O | 2.57% |
| Cc1ccc(S(=O)(=O)NC2=NCCC2)cc1 | -0.29% |
| Cc1ccc(CNC(=O)CCNS(=O)(=O)c2ccc(C)cc2)cc1 | 9.63% |
| N#C/C(=N\Nc1cccc(Cl)c1)C(=O)c1ccccc1 | 23.3% (active) |

| SMILES | inhibition |
| --- | --- |
| Cc1csc(Nc2ccccc2)[n+]1C | -12.3% |
| COc1ccc(CN(C)CC(=O)Nc2ccccc2-c2ccccc2)c(OC)c1 | 6.36% |
| COCCn1c(SCc2cc(C(C)=O)ccc2OC)nc2cc(Cl)ccc2c1=O | 2.27% |
| Cc1cccc(CSc2ncccc2C(=O)O)c1 | 2.89% |
| Cc1ccc(C(=O)N/N=C\c2ccc(-c3ccc([N+](=O)[O-])cc3)o2)cn1 | 9.19% |
| CCC(CC)C(=O)OCC(=O)Nc1ccc(S(=O)(=O)N2CCOCC2)cc1OC | -0.13% |
| COc1ccc(CNC(=O)C(c2ccncc2)N(C(=O)Cc2cccs2)c2ccccc2C)cc1 (stereo not drawn) | -1.48% |
| COc1ccc(OC)c(/C=C2\SC(=S)N(N3CCOCC3)C2=O)c1 | 6.71% |
| Cc1cnc(C(=O)Nc2ccccc2F)cn1 | 0.48% |
| Cc1c(CCC(=O)O)c(=O)oc2cc3occ(C(C)(C)C)c3cc12 | 12.5% |
| CC(C)Cn1c(-c2ccncc2)n[nH]c1=S | -1.73% |
| Cc1ccc(NC2=C(Cl)C(=O)OC2OC(=O)c2ccco2)cc1C (stereo not drawn) | 5.26% |
| CC1(C)CC(=O)c2sc(NS(=O)(=O)c3ccc(F)cc3)nc2C1 | 5.81% |
| Cc1oc2c(CN3CCCC3)c(O)ccc2c(=O)c1-c1ccc(Br)cc1 | 17.5% |
| O=C(NC1CCN(C(=S)NCc2ccco2)CC1)C1CCCCC1 | 6.27% |
| O=C(CSc1nnc(CNc2ccc(Cl)cc2)o1)Nc1nc2ccccc2s1 | -13% |
| CCc1cc2c(=O)c(-c3nc4ccccc4n3C)c(C)oc2c(CN(CC)CC)c1O | 6.03% |
| CC1(C)OC2OC(C(=O)N/N=C/c3ccccc3F)C3OC(C)(C)OC3C2O1 (stereo not drawn) | -0.42% |
| CSc1nc(N(C)CCO)c2sc3nc(-c4ccco4)c4c(c3c2n1)CCC4 | 11.4% |
| COCCCNC(=O)Cn1nnc(-c2ccc(NC(=O)c3ccccc3F)cc2)n1 | 0.6% |
| COc1cc(/C=C(\C#N)c2nc3ccccc3[nH]2)ccc1OC(=O)c1ccco1 | 7.39% |
